# Article PMC6919601, “Identification of Plasmodium dipeptidyl aminopeptidase allosteric inhibitors by high throughput screening” (PLoS ONE, 2019)
# Out of some 110,000 compounds screened, about 230 (0.21%) showed an effect of 50% or more. This excerpt belongs to a sample that is enriched for strong results.
# Biological target: DPAP1 (Plasmodium falciparum, UniProt Q8IIJ9)
# Assay: primary screen, percent inhibition; read by cleavage of a fluorogenic dipeptide substrate; higher = more effect of the substance
# Set-up: species or system P. falciparum D10 trophozoite lysates; single well
# 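Further: 30 min substrate incubation versus DMSO and 10 µM JCP410 controls.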
# Chain of DPAP1 (Q8IIJ9 whole entry, looked up): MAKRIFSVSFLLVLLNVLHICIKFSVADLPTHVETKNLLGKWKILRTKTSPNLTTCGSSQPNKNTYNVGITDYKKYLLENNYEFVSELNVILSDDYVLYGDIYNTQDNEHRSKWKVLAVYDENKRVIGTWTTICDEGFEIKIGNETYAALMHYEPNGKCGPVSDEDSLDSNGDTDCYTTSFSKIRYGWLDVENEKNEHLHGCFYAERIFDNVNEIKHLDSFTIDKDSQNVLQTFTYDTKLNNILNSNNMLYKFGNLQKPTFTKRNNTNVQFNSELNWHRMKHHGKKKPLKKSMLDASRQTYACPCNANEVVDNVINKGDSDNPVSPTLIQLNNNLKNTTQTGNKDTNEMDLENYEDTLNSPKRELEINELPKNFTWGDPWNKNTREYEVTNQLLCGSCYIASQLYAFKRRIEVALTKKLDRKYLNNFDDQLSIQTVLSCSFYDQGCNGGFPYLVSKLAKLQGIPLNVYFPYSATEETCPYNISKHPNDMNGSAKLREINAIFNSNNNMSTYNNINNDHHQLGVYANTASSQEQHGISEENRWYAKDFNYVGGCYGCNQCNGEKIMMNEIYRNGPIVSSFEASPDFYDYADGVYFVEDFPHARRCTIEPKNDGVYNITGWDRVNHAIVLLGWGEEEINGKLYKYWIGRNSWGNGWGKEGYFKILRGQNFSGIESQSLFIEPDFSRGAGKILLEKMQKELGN
row,SMILES,% Inhibition @ 10 uM
1,Cc1ccc(NC(=O)COc2ccc(C)cc2C)cc1,-8.06%
2,Cc1cc(C(F)(F)F)nn1CC(=O)Nc1sc2c(c1C(N)=O)CCCC2,-1.49%
3,Cc1c(CNC2CCCc3ccccc32)c(C(=O)O)c(C)n1Cc1ccc(F)cc1 (centres unmarked),-5.49%
4,COc1ccc(CN2CSC3=C(C#N)C(c4cccs4)CC(=O)N3C2)cc1 (centres unmarked),50.8%
5,CN(C)c1ccc(-c2c(C#N)c(S)nc3c2C(=O)CC(C)(C)C3)cc1,-2.81%
6,CCS(=O)(=O)c1nc(S(=O)(=O)c2ccc(Cl)cc2)c(N2CCOCC2)s1,-2.25%
7,CC(Oc1cccc(Cl)c1)C(=O)Nc1sc2c(c1C(N)=O)CCCCC2 (centres unmarked),61.2%
8,CCC1(C)Cc2c(sc3nc(SCC(=O)c4ccccc4)nc(N)c23)CO1 (centres unmarked),0.992%
9,N#CC1=C2SCN(C3CCCCC3)CN2C(=O)CC1c1ccccc1F (centres unmarked),37.8%
10,CCOc1ccc(C2CC(=O)N3CN(Cc4ccco4)CSC3=C2C#N)cc1 (centres unmarked),43.4%
11,O=C(c1ccc(Oc2ccccc2)cc1)c1nc2c(n1O)CCCC2,1.74%
12,O=C(NCC1(c2ccccc2)CCCC1)c1noc2c1COc1ccccc1-2,47.2%
13,CC12c3ccccc3C(c3ccccc31)C1C(=O)N(c3ccc(Cl)cc3)C(=O)C12 (centres unmarked),-1.59%
14,COc1ccc(NC(=O)c2ccc(C)c(Br)c2)cc1,2.42%
15,C[C@H](NC(=O)CCc1ccccc1)c1ccccc1,4.22%
16,CCNc1nc(-c2ccccc2)cs1,89.1%
17,O=C1C(S(=O)c2ccc(Cl)cc2)=C(O)c2cccc3cccc1c23 (centres unmarked),77.5%
18,Cc1nc2c(c(C)nn2-c2ccccc2)c(C)c1CCC(=O)NCCC(C)C,2.57%
19,CC(=O)N/C(=C\c1ccccc1)C(=O)Nc1ccc(Cl)cc1,-6.99%
20,c1ccc(CN2CCn3c4c(c5ccccc53)CCCC42)cc1 (centres unmarked),-1.25%
21,Cc1ccc(C2=CC(c3cccs3)n3ncnc3N2)cc1C (centres unmarked),1.86%
22,COc1ccc(C2=N/C(=C\C=C\c3ccccc3)C(=O)O2)cc1,7.01%
23,CC(C)c1ccc(C2C(C#N)=C(N)SC(N)=C2C#N)cc1,46.7%
24,Cc1ccc(S(=O)(=O)Nc2nc3ccccc3nc2N2CCCCC2)cc1,-0.969%
25,COc1cc(/C=C2\N=C(c3cc(OC)c(OC)c(OC)c3)OC2=O)cc(OC)c1OC,0.607%

row,SMILES,% Inhibition @ 10 uM
1,CC(C)C(=O)NC(c1ccc(Cl)cc1)c1ccc2cccnc2c1O (centres unmarked),-8.88%
2,Cc1c(CC(C)C)nc(N)c(C#N)c1-c1ccc(F)cc1,2.92%
3,CC(NC(=O)c1noc2c1COc1ccccc1-2)c1ccc2c(c1)OCCO2 (centres unmarked),21.3%
4,Cc1ccc2c(c1)-c1onc(C(=O)NCCC(C)C)c1CO2,1.14%
5,N#Cc1c(C(F)(F)F)cc(-c2cccs2)nc1SCC(=O)O,9.42%
6,Fc1ccc2c(c1)c1nnc(S)nc1n2CCc1ccccc1,10.9%
7,CCC(C)NC(=O)c1ccccc1NS(=O)(=O)c1ccc(NC(C)=O)cc1 (centres unmarked),-0.872%
8,CN1CSC2=C(C#N)C(c3cccc(OCc4ccccc4)c3)CC(=O)N2C1 (centres unmarked),71.1%
9,COc1ccccc1/C=C/c1nn2c(C3COc4ccccc4O3)nnc2s1 (centres unmarked),50.2%
10,Cc1sc2ncn(CC(=O)NC3CCCC(C)C3C)c(=O)c2c1S(=O)(=O)N1CCC(C)CC1 (centres unmarked),-4.67%
11,COc1ccc2cc3cc(C(=O)NCCCN4CCN(C)CC4)sc3nc2c1,1.22%
12,C/C(CCC1CC(C)OC1=O)=N\NC(N)=S (centres unmarked),-1.6%
13,CN1CSC2=C(C#N)C(c3ccccc3Cl)CC(=O)N2C1 (centres unmarked),56.6%
14,CN(C)CC1CSCCC1(O)c1cccc(O)c1 (centres unmarked),-15.4%
15,CCC(=O)/N=c1/n(C)c2ccccc2n1CCOc1ccccc1,0.512%
16,CCOC(=O)/C(C#N)=C/c1c(Oc2cccc(C)c2C)nc2ccccn2c1=O,77.8%
17,O=S(=O)(NC1CCc2ccccc21)c1ccc(-n2cnnn2)cc1 (centres unmarked),-1.07%
18,COc1ccc2ccccc2c1C1CC(=O)N2CN(C)CSC2=C1C#N (centres unmarked),36.5%
19,Cc1ccc(NC(=O)C(CC(C)C)N2Cc3ccccc3C2=O)nc1 (centres unmarked),-0.234%
20,Cc1cc(C)c2oc(C(=O)Nc3nnc(CC(C)C)s3)cc(=O)c2c1,3.51%
21,N#CC1=C2SCN(C3CCCC3)CN2C(=O)CC1c1ccc(Cl)cc1 (centres unmarked),55.3%
22,COc1ccc(C(=O)CCN(C)C)cc1,3.82%
23,COc1ccccc1CNC(=O)Nc1cn(CC(C)C)c(=O)c2ccccc12,-4.21%
24,CCn1cc(C(=O)Nc2ccccc2C(C)C)cn1,6.1%
25,CCOC(=O)C1=C(O)/C(=C\c2ccccc2OC)N=C1C,-1.6%
